A selection: hits, their analogues and other compounds. The true share with any hit is near 1%.
TcdB GH inh – blocks C. difficile toxin B glycohydrolase activity | P18177 | TcdB glycohydrolase enzymatic assay, plate reader | inhibition, % at 9.99 µM | hit rate 0.24% among 350,000 | AID 652162; in the data active = inhibition above about 10%
Target sequence (P18177 whole entry, looked up): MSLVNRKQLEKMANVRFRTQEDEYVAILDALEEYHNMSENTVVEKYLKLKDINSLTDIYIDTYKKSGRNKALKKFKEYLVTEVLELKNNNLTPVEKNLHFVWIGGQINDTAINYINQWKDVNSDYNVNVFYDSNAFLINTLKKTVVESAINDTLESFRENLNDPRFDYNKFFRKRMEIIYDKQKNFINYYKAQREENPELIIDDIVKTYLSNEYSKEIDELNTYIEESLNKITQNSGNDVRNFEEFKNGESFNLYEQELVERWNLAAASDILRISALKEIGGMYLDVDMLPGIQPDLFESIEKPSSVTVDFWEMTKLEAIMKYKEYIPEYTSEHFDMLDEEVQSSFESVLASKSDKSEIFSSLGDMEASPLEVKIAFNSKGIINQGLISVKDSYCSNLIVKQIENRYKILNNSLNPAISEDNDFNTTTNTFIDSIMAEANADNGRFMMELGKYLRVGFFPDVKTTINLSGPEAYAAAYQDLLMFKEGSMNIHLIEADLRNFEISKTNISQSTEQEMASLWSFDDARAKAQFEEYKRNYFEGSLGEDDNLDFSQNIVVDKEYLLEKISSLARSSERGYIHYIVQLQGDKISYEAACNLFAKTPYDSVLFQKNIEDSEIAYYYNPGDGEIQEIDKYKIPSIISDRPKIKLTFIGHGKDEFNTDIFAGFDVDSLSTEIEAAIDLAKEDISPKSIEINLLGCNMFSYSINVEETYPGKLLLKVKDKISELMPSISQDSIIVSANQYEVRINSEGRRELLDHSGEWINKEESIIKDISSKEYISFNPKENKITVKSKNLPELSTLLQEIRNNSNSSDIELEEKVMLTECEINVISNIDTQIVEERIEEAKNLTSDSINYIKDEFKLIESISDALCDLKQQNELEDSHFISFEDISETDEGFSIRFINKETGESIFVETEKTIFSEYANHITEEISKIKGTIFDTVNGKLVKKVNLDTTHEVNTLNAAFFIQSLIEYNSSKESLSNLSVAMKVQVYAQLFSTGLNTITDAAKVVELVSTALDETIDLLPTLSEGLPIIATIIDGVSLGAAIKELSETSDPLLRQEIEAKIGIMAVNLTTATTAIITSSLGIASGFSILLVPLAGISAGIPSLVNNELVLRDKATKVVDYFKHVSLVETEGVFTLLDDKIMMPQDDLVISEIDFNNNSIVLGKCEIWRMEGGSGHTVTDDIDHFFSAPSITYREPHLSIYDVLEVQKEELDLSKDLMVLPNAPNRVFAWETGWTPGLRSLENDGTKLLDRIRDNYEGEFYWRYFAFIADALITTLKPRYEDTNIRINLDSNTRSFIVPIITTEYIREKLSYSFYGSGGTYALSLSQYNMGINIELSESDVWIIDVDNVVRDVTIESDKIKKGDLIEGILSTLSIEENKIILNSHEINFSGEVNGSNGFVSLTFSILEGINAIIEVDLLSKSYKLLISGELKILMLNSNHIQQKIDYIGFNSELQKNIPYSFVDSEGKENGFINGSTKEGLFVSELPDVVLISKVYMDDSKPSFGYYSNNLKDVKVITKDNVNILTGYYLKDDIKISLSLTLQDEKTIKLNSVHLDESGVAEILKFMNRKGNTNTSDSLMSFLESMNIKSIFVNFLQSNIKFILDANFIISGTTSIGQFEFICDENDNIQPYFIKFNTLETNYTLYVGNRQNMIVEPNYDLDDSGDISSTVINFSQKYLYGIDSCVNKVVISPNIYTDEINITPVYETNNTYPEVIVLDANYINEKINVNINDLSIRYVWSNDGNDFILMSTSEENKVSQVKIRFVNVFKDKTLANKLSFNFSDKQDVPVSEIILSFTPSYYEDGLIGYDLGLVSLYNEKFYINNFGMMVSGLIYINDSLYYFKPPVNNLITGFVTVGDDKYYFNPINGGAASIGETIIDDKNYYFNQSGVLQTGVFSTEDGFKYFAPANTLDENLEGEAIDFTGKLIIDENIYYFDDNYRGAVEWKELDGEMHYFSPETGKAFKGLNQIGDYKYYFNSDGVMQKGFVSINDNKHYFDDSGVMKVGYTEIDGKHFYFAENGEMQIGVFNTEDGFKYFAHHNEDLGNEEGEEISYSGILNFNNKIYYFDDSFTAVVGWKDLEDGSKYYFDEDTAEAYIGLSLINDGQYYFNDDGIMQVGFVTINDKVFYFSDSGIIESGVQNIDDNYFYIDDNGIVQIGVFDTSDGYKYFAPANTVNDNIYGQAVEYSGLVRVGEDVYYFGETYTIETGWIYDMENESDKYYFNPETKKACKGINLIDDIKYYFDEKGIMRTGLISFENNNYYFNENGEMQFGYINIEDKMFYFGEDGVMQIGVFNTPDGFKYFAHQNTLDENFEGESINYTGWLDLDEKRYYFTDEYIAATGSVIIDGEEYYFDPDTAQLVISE
FadD28 FP inh – blocks FadD28 binding to the bisubstrate probe; fluorescence polarization; hit rate 0.22% among 360,000; inhibition, % at 12.5 µM; in the data active = inhibition above about 8.5%, passing the limit was not always enough; inconclusive = no clear call, values can overlap the other calls
SSB-PriA inh – K. pneumoniae PriA-SSBct interaction inhibition. AlphaScreen SSBct-PriA binding, biotinylated peptide. inhibition, % at 33 µM. hit rate 0.6% among 430,000; in the data active = inhibition mostly above about 37%, no sharp cut-off; inactive = mostly below about 20%;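 also: plate controls were negative control peptide for no effect and reference peptide for full effect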
Mtb hypoxia rep – reduces hypoxia-regulated biosensor signal in M. tuberculosis | M. tuberculosis hypoxia-regulated fluorescent reporter, fluorescence | fluorescence inhibition, % (concentration not given with the values) | hit rate 0.1% among 300,000; in the data active = fluorescence inhibition mostly above about 23%, no sharp cut-off; inactive = mostly below about 17%
BioA inh – BioA (M. tuberculosis) enzyme inhibition; inhibition, % at 9.99 µM; purified M. tuberculosis BioA enzyme, plate reader; hit rate 0.096% among 360,000; in the data active = inhibition above about 40%; inconclusive = no clear call, values can overlap the other calls
PrP UTR inh – inhibition of PrP 5' UTR reporter expression | inhibition, % (test concentration not listed) | hit rate 0.35% among 340,000 | cell-based PrP 5' UTR mRNA reporter, plate reader; in the data active = inhibition above about 52%; also: 0 = median of the neutral control wells
PrP UTR cherry – prion 5' UTR mRNA inhibition, cherry-pick retest; shares compounds with PrP UTR inh; cell-based prion protein 5' UTR reporter, plate reader; inhibition, % at 2.5 µM; hit rate 48% among 1,100; in the data active = inhibition above about 54%; inconclusive = no clear call, values can overlap the other calls
An asterisk follows results filed as active; i = inactive; ? = inconclusive; . = not tested or not shown.

SMILES	TcdB GH inh	FadD28 FP inh	SSB-PriA inh	Mtb hypoxia rep	BioA inh	PrP UTR inh	PrP UTR cherry
COC(=O)c1ccccc1NC(=O)C(C)c1ccc([N+](=O)[O-])cc1 (stereo unspecified)	2	-5	2	13	.	64*	2
Cn1c(C(=O)c2ccccc2)nc2ccccc21	2	.	-16	1	0	-10	.
CCC(=O)c1cn(CC(=O)Nc2cc(C)ccc2C)c2ccccc12	-1	-1	-31	2	-1	-10	.
COc1ccc(-c2nc(C#N)c(N3CCc4ccccc4C3)o2)cc1OC	.	0	30	-4	0	-8	.
O=C(O)c1cccc(COc2ccccc2Cl)c1	1	-2	-2	3	0	69*	83*
COc1ccccc1C(=O)Nc1ccc2c(c1)nc1n2CCN(Cc2ccccc2)C1	1	-7	-4	-3	0	56*	-4
COC(=O)CNC(=O)C12CC3CC(C1)CC(c1ccc(C)cc1)(C3)C2	2	-4	-5	8	8	78*	-26
Cc1ccc2sc(NNC(=O)c3c(F)cccc3F)nc2c1C	.	.	-10	.	.	.	.
CC12CC[C@H]3[C@@H](CCC4(O)C[C@H](O)CCC34/C=N/NC(=O)c3ccccc3Cl)C1(O)CCC2C1=CC(=O)OC1 (stereo partly specified)	1	-3	i	.	.	-31	.
O=C(C[C@H]1C[C@H]2c3cc(NC(=O)c4cccnc4)ccc3O[C@H]2[C@@H](CO)O1)NCc1cc(F)ccc1F	-1	.	.	.	3	.	.
COc1ccccc1CNC(=O)C(=O)NCCC1CCCCN1S(=O)(=O)c1ccccc1 (stereo unspecified)	0	0	4	7	1	-4	.
Cc1nn(C2CCS(=O)(=O)C2)c2nc(-c3ccco3)cc(C(=O)N3CCCC3)c12 (stereo unspecified)	.	.	-2	.	.	.	.
Clc1ccc2nc(CN3CCCCC3)cn2c1	-4	-2	2	16	-2	-34	.
CCN(CC)S(=O)(=O)c1ccc(N2CCCC2)c(NC(=O)CN2C(=O)NC3(CCCC3)C2=O)c1	1	-1	-3	-8	0	77*	14
CCCCNS(=O)(=O)c1ccc(NC(=O)Cc2ccc(OC)cc2)cc1	1	-2	-7	-5	.	69*	10
COC(=O)Nc1ccc(S(=O)(=O)N2CCCCC2C(=O)NCc2ccco2)cc1 (stereo unspecified)	.	-2	-9	5	.	89*	27
CCOC(=O)c1c(NC(=O)CSc2ncn[nH]2)sc2c1CCCCC2	.	.	2	.	.	.	.
COc1ccc2nc(C)cc(N/N=C/c3ccc(F)cc3)c2c1	1	-9	.	.	0	15	.
Cc1ccc(-c2cnc(SCc3ccc(F)cc3)n2-c2ccc(OC(F)(F)F)cc2)cc1	.	.	-15	.	.	.	.
O=[N+]([O-])c1ccc(NCCCN2CCOCC2)c2ncccc12	1	-2	-2	7	5	-29	.
Cc1ccc(-c2nc(-c3ccccn3)no2)cc1Cl	.	-3	-12	.	-4	72*	64*
COC(=O)C1=CO[C@@H](O[C@@H]2O[C@H](CO)[C@@H](O)[C@H](O)[C@H]2O)C2C1C=C[C@@]2(O)CO (stereo partly specified)	0	-1	-9	5	1	76*	-29
COCc1cc(C)nc(OCC(=O)N/N=C/c2ccc(-c3cc([N+](=O)[O-])ccc3C)o2)c1C#N	.	2	.	.	0	-11	.
CCOC(=O)c1c(NC(=O)CCN2C(=O)c3cccc([N+](=O)[O-])c3C2=O)sc(C(=O)OC(C)C)c1C	.	-4	-9	7	-1	-11	.
CCN(CC)CCNC(=O)c1c(O)c2cc(OC)c(OC)cc2[nH]c1=O	.	0	-8	6	3	72*	-7
SMILES	TcdB GH inh	FadD28 FP inh	SSB-PriA inh	Mtb hypoxia rep	BioA inh	PrP UTR inh	PrP UTR cherry
COc1cccc(NC(=O)CSc2nnc(-c3cc(C)n(-c4ccccc4)c3C)o2)c1	.	1	1	9	6	57*	24
CCOc1ccc(C(=O)Nc2sc(-c3ccccc3)cc2C(N)=O)cc1	.	.	-44	.	.	.	.
Cc1nnc(NN2CCOCC2)[nH]c1=O	-1	-2	2	16	-2	84*	-29
Cc1c(/C=N\NC(=O)C2COc3ccccc3O2)c2ccccc2n1C (stereo unspecified)	.	-2	.	.	.	67*	83*
CCN1C(=O)/C(=C\c2ccncc2)SC1=S	1	-3	-2	-1	-2	0	.
Cc1cc(C(=S)N2CCOCC2)c(C)n1-c1ccc(F)cc1	0	-1	-11	-4	.	-26	.
O=C(NC(=S)Nn1cnnc1)c1ccccc1Cl	2	0	-17	9	.	78*	-6
CCCC#Cc1ccc2c(c1)O[C@H](CN(C)C(=O)Nc1ccc(OC)cc1)[C@H](C)CN([C@H](C)CO)S2(=O)=O	-1	.	.	.	0	.	.
COc1ccc(S(=O)(=O)Nc2ccc3c(c2)C(=O)N([C@H](C)CO)C[C@@H](C)[C@@H](CN(C)S(=O)(=O)c2ccc(C)cc2)OCCCC[C@@H](C)O3)cc1	0	.	.	.	7	.	.
CCCOc1ccc(N2C(=O)CC(N(Cc3ccco3)C(C)=O)C2=O)cc1 (stereo unspecified)	0	-2	4	5	.	-25	.
N#Cc1c(NC(=O)CSc2ncn[nH]2)sc2c1CCCC2	.	0	-8	11	3	68*	67*
CCC(C)NC(=O)COC(=O)c1cc([N+](=O)[O-])ccc1Sc1nc(C)cs1 (stereo unspecified)	.	-4	-5	18	-1	-8	.
O=C(O)CCCc1ccc2c(c1)CCc1ccccc1-2	1	-4	4	.	0	65*	75*
CC1CCCN(c2ccc([N+](=O)[O-])cc2C(=O)c2ccccc2)C1 (stereo unspecified)	-1	-7	4	12	.	61*	80*
CCCOc1cccc(C2C(=C(O)c3ccc4c(c3)OCCO4)C(=O)C(=O)N2CCCn2ccnc2)c1 (stereo unspecified)	.	.	-6	.	.	.	.
CC(=O)OCC(=O)[C@@]1(OC(C)=O)C(C)CC2C3CC(F)C4=CC(=O)C=C[C@]4(C)[C@@]3(F)C(O)C[C@@]21C (stereo partly specified)	.	.	.	0	.	.	.
COc1ccc(C[C@H]2NC[C@H](O)[C@H]2OC(C)=O)cc1	1	-1	-6	.	0	92*	96*
O=C(c1ccccc1)n1ccc(-c2cnc(-c3ccccc3)s2)n1	.	-1	-5	.	.	54*	-35
CN(N=Cc1ccc2c(c1)OCO2)C(=O)c1ccccc1N	0	.	.	.	.	.	.
COc1ccc(-n2ncc3c(SCC(=O)N4CCN(c5ccccc5OC)CC4)ncnc32)cc1	.	0	-8	12	.	64*	-26
